The values that follow come from ChEMBL document CHEMBL4513216, “Probing the Open Global Health Chemical Diversity Library for Multistage-Active Starting Points for Next-Generation Antimalarials” (ACS Infect Dis, 2020).

In all, about 68,000 compounds went through this assay and about 2,700 (4%) showed an effect of 50% or more. The entries come from a sample that favours strong results as a whole.

The subject of this experiment is Plasmodium berghei. Kind of experiment: Screen against P. berghei liver stage (PbLuc), transformed with Luciferase, at 2uM. In kind it is functional, HepG2. The following applies: tested at 2 uM.
As to `Cc1ccoc1C1=NNC(=CN2CCCC(Cn3cncn3)C2)O1` (configuration not stated), the INHIBITION is given as 3.9%.

As for `CCCS(=O)(=O)N1CCN(c2cc(-n3cnc(C)c3C)nc(C)n2)CC1`, the INHIBITION is on record as 35.54%.

In the case of `O=C(c1cccs1)N1CCCn2c(nc(CN3CCCC3)cc2=O)C1`, the INHIBITION is on record as 13.38%. The result for `CN1CCN(Cc2cccc(NCc3ncc[nH]3)c2)CC1` reads 8.37%. Under `Cn1ccc(C(=O)NC2CCC23CCN(C(=O)c2ccccn2)CC3)c1` (configuration not stated) stands 53.29%; under `COc1cc(C)cc(C(C(=O)O)N(C)Cc2ccon2)c1OC` (configuration not stated), 76.6%.

Turning to `O=C(c1ccncc1)N1CCCC1C1CCN(Cc2ccccc2)CC1` (configuration not stated), the INHIBITION came out at 45.82%. Under `CNC(=O)c1ccc(N(C)C2CCC2)nn1` stands 67.28%.

In the case of `Nc1nccnc1C1CN(C(=O)c2ccnnc2)CCO1` (configuration not stated), the INHIBITION is given as 27.39%. In the case of `NC(=O)CCOc1ccc(NC(=O)c2ccccc2OC(F)F)cc1`, the INHIBITION was determined as 58.14%. The result for `CS(=O)(=O)c1ccccc1N[C@@H]1c2ccccc2C[C@@H]1O` reads 54.29%; that for `CCCN1C[C@H](NC(=O)c2ccccc2F)[C@@H](c2ccc(OC)cc2)C1`, 16.55%; that for `Cc1ccc(CN2C[C@@H]3C[C@H](C(=O)NCC4CC4)N(C)[C@@H]3C2)o1`, 21.06%.

For the compound `Cc1csc(CCCNC(C)CC(=O)Nc2cccc(C)c2C)n1` (configuration not stated), the INHIBITION worked out at -77.68%.

`O=C(NCc1ccccc1)N1CCn2c(Cn3cccn3)cnc2C1`: the INHIBITION stood at 6.33%. Under `CC(C(=O)NCCOc1ccccc1)n1cncn1` (configuration not stated) stands 26.76%.

Consider `Cc1ccc2nc(CN(C)Cc3ccc(C)o3)cc(=O)n2c1`, for which the INHIBITION was found to be 5.02%.

On to `Cc1ccccc1CSCCn1nc2ccccn2c1=O`, for which the INHIBITION is 6.3%. The result for `COc1ccc(C2=Nn3c(CCN)nnc3-c3ccccc3C2)cc1` reads 54.73%; that for `O=C(NCC1(Sc2ccccc2)CC1)c1ccc(=O)[nH]n1`, -5.26%.

For `O=C(Cc1ccc2c(c1)OCCO2)NCCc1nnc2n1CCC2`, the INHIBITION is listed as -29.94%. Under `CCCS(=O)(=O)CCSc1cccc(C#N)c1` stands 32.97%.

On to `Cc1noc(C)c1C(=O)N1CCC(c2[nH]ncc2S(C)(=O)=O)C1` (configuration not stated), for which the INHIBITION is recorded as 13.58%. Under `CCn1c(C)cc(C(=O)N2CCC(Nc3ccc(C)nn3)CC2)c1C` stands 13.88%; under `CN(Cc1cccc(F)c1)C(=O)CN1CCCC1CCc1ccccc1` (configuration not stated), 80.56%; under `CN(C)CCn1c2c(ccc1=O)CCN(C(=O)c1cccs1)CC2`, 53.27%. The result for `CCCC(=O)NCC(=O)NC(c1ccc(Cl)cc1)C(F)(F)F` (configuration not stated) reads 28.25%. The result for `Cc1cc(C)n(CC2CN(CC(=O)NCc3ccccn3)CCO2)n1` (configuration not stated) reads -12.05%; that for `N#Cc1ccc(N2CCC3(CC2)CC(Oc2cccnc2)CO3)cc1` (configuration not stated), 38.49%.

Regarding `c1csc(CN2Cc3nccn3CC(Cn3cncn3)C2)n1` (configuration not stated), the INHIBITION is -43.55%. With `Cc1nnc(NC(=O)NCc2ccnc(N(C)C)c2)s1`, the INHIBITION is 29.71%. As for `CC(Cn1cc(Br)cn1)C(=O)Nc1ccc(C(N)=O)cc1` (configuration not stated), the INHIBITION was determined as -34.79%. In the case of `CNC1CCCN(Cc2noc(C3CC3)n2)C1` (configuration not stated), the INHIBITION was found to be 8.91%. The result for `Cn1cc(CN2CCc3nc(-c4ccccn4)nc(O)c3C2)cn1` reads -21.74%; that for `CC1CCc2nc(NS(=O)(=O)c3cnn(C)c3)sc2C1` (configuration not stated), 54.52%. Under `CCc1cc(NC2CCN(CC(N)=O)CC2)nc(N2CCCCC2)n1` stands -69.81%; under `c1ccc(CCCN2CCCC2Cn2cncn2)cc1` (configuration not stated), 1.63%. The result for `CCS(=O)(=O)N1CCc2nc(N3CCOCC3)nc(N(C)C)c2CC1` reads 21.57%; that for `CC(C)(CO)CCCNC(=O)NC1(c2cccc(F)c2)CC1`, 57.16%. For `COCCC(=O)N1C[C@@H]2CC[C@H]1CN(C1Cc3ccccc3C1)C2`, the INHIBITION was found to be 28.97%. For `CCN(CC1CCOC1)C(=O)c1cccnc1N1CCOCC1` (configuration not stated), the INHIBITION amounted to 53.03%. Take `Cc1cn2c(n1)CCC(NC(=O)COCCOc1ccccc1)C2` (configuration not stated): the INHIBITION is reported as 1.49%. The result for `COc1cccc(N2CCC(N3C[C@@H](NC(C)=O)[C@H](C(C)C)C3)CC2)c1` reads 52.98%; that for `COc1nc2c(cc1C(=O)N1C[C@H](N)C[C@H]1C(=O)NC(C)C)CCC2`, 43.8%; that for `CC(C)(C(=O)N1CCC(CS(N)(=O)=O)CC1)c1ccccc1F`, 30.06%. The result for `CN(C)c1nccc(C2CCCN(C(=O)CO)C2)n1` (configuration not stated) reads 1.13%; that for `CCc1nc(CN2CCN(C(=O)c3csnn3)CC2)cs1`, 32.64%.

For `CC(C)NC(=O)N1CCCCCC1C1CCN(c2ncccn2)CC1` (configuration not stated), the INHIBITION is recorded as 36.28%. For `CCSc1ccc(C(=O)N2CCC3(CCC(=O)N(C)C3)CC2)s1`, the INHIBITION amounted to -12.89%. Under `CN1CCCN(c2ccc(F)cc2CNC(=O)c2ccsc2)CC1` stands 31.05%; under `Cc1ccc(C(=O)NCCN2CCOCC2)c(=O)[nH]1`, -84.65%; under `CC(NCc1nnc2n1CCCC2)c1nc(-c2cccs2)no1` (configuration not stated), 26.14%. The result for `CN(C)CCNC(=O)c1ccc(OC2CCN(C(=O)CO)CC2)c(Cl)c1` reads 14.63%; that for `CCCc1cc(N(CCOC)CC(F)F)n2ncnc2n1`, 55.18%; that for `COc1ccc(NC(=O)N2CCCC2c2ccco2)cc1OC` (configuration not stated), -28.88%.

`Cc1cc(CN2CCCC2c2noc(C)n2)no1` (configuration not stated): the INHIBITION was found to be -52.52%.

Take `Cc1ccc(F)c(C(=O)N2C[C@@H](C(=O)O)[C@H](c3ccccc3)C2)c1Cl`: the INHIBITION is reported as 16.49%. Under `Cc1cc(NCCNc2ccc(C#N)cn2)nc(C)n1` stands 21.81%; under `Cc1ccc(CN(CCCn2ccnc2)Cc2c(F)cccc2F)s1`, 36.26%; under `CCOCCn1c(=O)[nH]c2cc(C(=O)N(C)Cc3nc(C)c[nH]3)ccc21`, 11.64%. The result for `CCc1ncncc1C(=O)N1CCCC(n2nc(C)nc2C)C1` (configuration not stated) reads -26.85%; that for `CC(C)(N)c1cn(C2CCN(C(=O)CCC3CCCCC3)CC2)nn1`, 20.08%. Under `COc1ccc(Cl)cc1CS(=O)(=O)CC(=O)N(C)Cc1ccccc1F` stands 51.94%; under `COCCNC(=O)[C@H]1C[C@@](CC(C)C)(C(=O)O)N(C)[C@H]1c1cccnc1`, 20.32%; under `Cc1cc(C)cc(C(C)NCc2nnc(C)s2)c1` (configuration not stated), 38.67%.

Consider `CCc1ccc(C(=O)Nc2cccc(CN3CCCC3C(N)=O)c2)cc1` (configuration not stated), for which the INHIBITION came to 10.61%. Under `Cc1ccc(CC(=O)N2CCC(Nc3cccnn3)CC2)s1` stands 50.75%; under `Cc1cc(CN2CCc3nn(C)c(=O)cc3C2)no1`, 22.34%. For the compound `O=C(NC[C@]1(O)CCN(Cc2ccccc2F)C[C@H]1O)c1c[nH]cn1`, the INHIBITION amounted to 38.96%. For `CCOC(=O)C1CCN(C(=O)CN2CCCC2c2ccccc2C)CC1` (configuration not stated), the INHIBITION is -16.19%. As to `Fc1cccc(N2CCCC3(CN(Cc4cccnc4)CCO3)C2)c1` (configuration not stated), the INHIBITION was -18.59%. The result for `CCOC1CCC2(CCN(C(=O)c3c[nH]cn3)CC2)c2ccccc21` (configuration not stated) reads 28.46%; that for `CCNC(=O)N(C)Cc1ccc(SC)c(OC)c1`, -53.99%. The result for `Nc1ncc(-c2ccc(C(F)(F)F)cc2)c(C2CCCNC2)n1` (configuration not stated) reads -10.58%; that for `CC(C)N1CCC2(CCCN(C(=O)c3cncn3C)C2)CC1`, 51.36%.

Turning to `CCn1cnnc1CNC(=O)N1CCC(O)CC1`, the INHIBITION worked out at -0.05%. Under `CCN1C(=O)CCC12CCCN(CCc1ccccc1)C2` (configuration not stated) stands 56.76%.

As for `O=C(C[S+]([O-])Cc1cccc(F)c1)NC1CCCC1` (configuration not stated), the INHIBITION was 27.67%. Under `CC(C)(C)c1nc(CN2CCCC2c2nnc3ccccn23)no1` (configuration not stated) stands -12.01%; under `CCc1ccccc1OC1CN(C(=O)c2ccnc(OC)c2)C1`, 72.94%. The result for `Cc1cc(NCc2cc3n(n2)CCCN(C(=O)C2CCC2)C3)ncn1` reads 19.13%; that for `Oc1cccc(CN2CCN(C3CCc4ccccc4C3)CC2)c1` (configuration not stated), -5.87%; that for `CCN(Cc1c(F)cccc1F)Cn1nc(C)c2c(C)onc2c1=O`, 62.13%.

In the case of `CCc1nc(CN(C)C2CCN(Cc3nc(C4CC4)no3)C2)no1` (configuration not stated), the INHIBITION is given as -45.03%. Under `CC(=O)Nc1cccc(OCCNC(=O)N(C)Cc2ccncc2)c1` stands -44.49%. `CCN1CCN(C)C(=O)C12CCN(Cc1ccsc1)CC2`: the INHIBITION is on record as 39.18%. Under `Cc1nn(C)c(C)c1CC(=O)N1CCC(N(C)c2cccnn2)CC1` stands -48.87%; under `CN1CCN(C(=O)[C@H]2CC[C@@H]3[C@@H](CCN3Cc3nccs3)O2)CC1`, 1.78%; under `COc1cccc(Cl)c1C(C(=O)O)N1CCC(O)(c2cccnc2)CC1` (configuration not stated), -4.09%. The result for `CCC(=O)N1CCN(C(=O)CCn2cc(Cl)cn2)[C@H]2CS(=O)(=O)C[C@H]21` reads 32.71%; that for `CCN(CC)C(=O)[C@@H]1C[C@H](N)CN1c1nnc(-c2ccccc2)s1`, -51.55%. Take `Cc1cc(C)n(C2CCCN(C(=O)Cc3ccc(C#N)cc3)C2)n1` (configuration not stated): the INHIBITION is -11.34%. Regarding `Cc1ccc(CC(=O)N2Cc3nccn3CC(Cn3cccn3)C2)cc1` (configuration not stated), the INHIBITION is given as -8.05%.

As to `Cn1ccc(NCc2cc3cc(F)ccc3o2)n1`, the INHIBITION is listed as 5.1%. Under `CC(C)Oc1cc(N2CCN(Cc3ccsc3)C(CCO)C2)nc(N)n1` (configuration not stated) stands 51.76%; under `CC(CNC1CCN(Cc2ccncc2)CC1)c1ccc(F)cc1F` (configuration not stated), 26.99%; under `O=C(O)c1ccc(F)c(S(=O)(=O)Nc2c(F)cccc2-n2cccn2)c1`, 52.67%. The result for `Cc1ccn(CCC(=O)NCCc2ccco2)n1` reads -0.14%; that for `CCc1noc(CS(=O)(=O)Cc2ccccc2C)n1`, 30.59%. Under `O=C(CCC(=O)N1CCOCC1)NCc1cccnc1-n1cccn1` stands -15.37%. As for `CCN1CC[C@@]2(C(=O)N3CCOCC3)CCN(C(=O)NC)CC[C@@H]12`, the INHIBITION is listed as 19.42%. Under `COCCN1CC[C@]2(CN(C(=O)c3ccc[nH]3)C[C@H]2C)C1=O` stands 16.21%. Turning to `CCCN1CCN(c2nc(N)nc3c2nc(C)n3C)CC1`, the INHIBITION came out at 9.85%. The result for `O=C1C[C@H]2[C@@H](CCN2C(=O)Cc2cccs2)N1Cc1ccncc1` reads 17.77%; that for `O=C(NCc1cc[nH]n1)N1CCCC(N2CCCC2)C1` (configuration not stated), 51.94%; that for `OCCn1nccc1C1CCN(CCOc2ccccc2)CC1`, 39.72%. Turning to `COC(=O)N1CCCN(C(=O)c2cccc3cccnc23)CC1`, the INHIBITION was determined as 5.72%.
